HDAC3 inhib – inhibitors of human histone deacetylase 3 | inhibition, % at 8.3 µM | O15379 | recombinant HDAC3, fluorogenic peptide/trypsin coupled, fluorescence | AID 2718 | 0.15% of 320,000 active; in the data active = inhibition above about 26%, passing the limit was not always enough; inconclusive = no clear call, values can overlap the other calls
ALR H2O2 inh – inhibitors of human sulfhydryl oxidase ALR; P55789; purified ALR, DTT oxidation, H2O2 HRP-luminol luminescence; inhibition, % (no concentration beside the values); 3.8% of 290,000 active; AID 485317;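 active = mean replicate inhibition above about 79%, with every replicate also reaching it, limit read from the data; inconclusive = only one of the two criteria met; inactive = mean below limit and not every replicate reaching it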
NPR1 activator – GC-A (human) enzyme activation; HEK293 GC-A cells, cGMP TR-FRET, EC30 ANP; 0% at EC30 ANP, 100% saturating ANP; activation, % at 10 µM; P16066; 0.14% of 370,000 active; in the data active = activation above about 40%
NPR2 activator – GC-B (human) receptor activation; AID 1920062; P20594; activation, % at 10 µM; HEK293-GC-B cells, CNP EC30, cGMP TR-FRET; 0% at EC30 CNP, 100% saturating CNP; 0.11% of 370,000 active;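 active = activation at 10 µM reaching about 35% in either raw or pattern-adjusted values, limit read from the data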
Target sequence (P20594 whole entry, looked up): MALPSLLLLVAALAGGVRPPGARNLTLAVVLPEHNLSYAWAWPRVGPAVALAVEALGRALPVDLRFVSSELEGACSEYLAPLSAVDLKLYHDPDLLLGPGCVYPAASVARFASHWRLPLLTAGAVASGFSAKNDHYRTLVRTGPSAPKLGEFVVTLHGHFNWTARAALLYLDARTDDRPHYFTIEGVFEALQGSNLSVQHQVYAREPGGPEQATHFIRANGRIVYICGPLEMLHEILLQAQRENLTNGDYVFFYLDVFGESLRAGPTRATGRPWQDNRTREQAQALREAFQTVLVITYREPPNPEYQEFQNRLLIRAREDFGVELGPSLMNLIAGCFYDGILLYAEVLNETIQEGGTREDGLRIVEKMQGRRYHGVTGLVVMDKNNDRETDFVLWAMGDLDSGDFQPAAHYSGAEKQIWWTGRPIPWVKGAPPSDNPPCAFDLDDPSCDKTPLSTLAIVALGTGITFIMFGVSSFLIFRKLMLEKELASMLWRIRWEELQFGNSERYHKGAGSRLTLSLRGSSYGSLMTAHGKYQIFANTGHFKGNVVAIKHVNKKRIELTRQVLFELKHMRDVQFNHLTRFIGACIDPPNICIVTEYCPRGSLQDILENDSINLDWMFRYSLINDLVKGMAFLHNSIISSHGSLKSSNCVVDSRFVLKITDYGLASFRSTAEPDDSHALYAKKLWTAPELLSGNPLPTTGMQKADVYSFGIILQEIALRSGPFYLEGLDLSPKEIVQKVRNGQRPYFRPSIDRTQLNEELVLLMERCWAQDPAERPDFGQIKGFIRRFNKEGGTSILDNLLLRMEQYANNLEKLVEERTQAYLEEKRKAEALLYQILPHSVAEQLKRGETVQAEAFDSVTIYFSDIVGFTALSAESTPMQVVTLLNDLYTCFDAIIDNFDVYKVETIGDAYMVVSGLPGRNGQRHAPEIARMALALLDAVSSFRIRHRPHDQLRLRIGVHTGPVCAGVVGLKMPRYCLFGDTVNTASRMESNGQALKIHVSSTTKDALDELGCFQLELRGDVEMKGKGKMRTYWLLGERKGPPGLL
Active calls of the source: *; ? = inconclusive; · = no result shown. This is one part of a sample in which hits are shown more often than they occur.

SMILES	HDAC3 inhib	ALR H2O2 inh	NPR1 activator	NPR2 activator
O=C(CSc1nnc(-c2cccnc2)o1)Nc1ccc(Cl)cc1	-1.9	-22.7	0.1	-0.5
Cc1[nH]n(-c2nc(-c3cccc([N+](=O)[O-])c3)cs2)c(=O)c1C	2.2	96.9*	-4.9	-3.3
COc1ccc(/C=C/C(=O)NCCN=C2NS(=O)(=O)c3ccccc32)cc1	11.9	-19.1	-3.5	0.8
COCCCNC(=S)N/N=C/c1ccc(N(C)C)cc1	-26.7	98.5*	1.6	-9.7
CCC(=O)NC(=S)NNC(=O)c1ccc(O)cc1	5.7	39.0	0.7	85.1*
C=CC[C@@H](CC(=O)NCCO)C(=O)N[C@@H](COC(=O)[C@@H](CC=C)Cc1ccc(F)cc1)Cc1c[nH]c2ccccc12	25.9*	10.1	-1.9	-0.8
O=C(O)c1cc(-c2ccccc2)c(N2CCOCC2)s1	3.8	99.0*	0.9	-3.3
Cc1nnc(SCC(=O)Nc2ccc3c(c2)OCO3)[nH]c1=O	-3.9	36.2	1.5	-2.6
COc1ccccc1C(NC(=O)CC(C)C)c1c(O)ccc2ccccc12 (stereo not given)	-0.6	-105.2	-32.4	-16.6
O=C(c1cc2cc(F)ccc2[nH]1)N1CCN(C(=O)c2ccco2)CC1	?	-5.6	10.6	9.0
COCCNC(=O)COC(=O)/C=C/c1cnc2ccccc2n1	1.0	-10.1	1.2	-7.9
CN(C)C(=O)c1ccc(NC(=O)c2cccc(S(=O)(=O)N3CCCCCC3)c2)cc1	-2.1	-5.2	-3.0	5.8
COc1ccccc1-n1c(SCc2cc(=O)oc3cc(O)ccc23)nc2ccccc2c1=O	1.3	-8.9	-21.0	-3.6
c1ccc(SCc2cn3cccnc3n2)nc1	-39.6	-0.6	·	·
Cc1ccc(/C=c2\sc3nc(-c4cccs4)nn3c2=O)o1	7.8	99.1*	1.3	-4.5
O=C(CSc1ncnc2ccccc12)c1ccc2c(c1)OCCO2	16.0	98.9*	2.9	-0.3
C/C(=N\NC(=O)c1ccc(O)cc1)c1ccc2c(c1)Nc1ccccc1S2	9.6	98.7*	-5.3	-4.3
O=C1OCCC1Sc1nc2ccccc2s1 (stereo not given)	1.4	98.0*	0.3	2.4
Cc1ccc(C(=O)C2=C(O)C(=O)N(Cc3cccnc3)C2c2ccc(Br)cc2)o1 (stereo not given)	5.1	5.2	5.3	9.0
Cc1ccc(C)c(NC(=O)CN(C)C(=O)c2cc3ccccc3o2)c1	-0.7	-1.7	-1.8	-1.5
O=C(CC1SC(=NCCc2ccccc2)N(/N=C/c2cccs2)C1=O)Nc1ccc(Cl)cc1 (stereo not given)	-6.0	-1.4	3.4	3.5
CCCc1nc(SCC(=O)c2ccc(OC)cc2)c2ccccc2n1	23.1	89.6*	-2.7	-1.5
COC(=O)[C@]12C[C@H](CC(=O)N3CCCC3)C(=O)N(Cc3ccccc3)C1=C[C@H](C(C)C)O[C@@H]2C1CC1	·	·	-2.7	-1.2
N#C/C(=C\c1cccnc1)c1nc2ccccc2[nH]1	3.3	3.0	3.3	-6.4
O=C1OCCC1Sc1nnc(-c2cccc(Br)c2)o1 (stereo not given)	2.5	-3.8	60.2*	37.3*
SMILES	HDAC3 inhib	ALR H2O2 inh	NPR1 activator	NPR2 activator
COc1ccc(N)cc1C#N	3.8	-64.0	3.5	5.5
COc1cc(C2C(C(=O)OC(C)C)=C(C)Nc3[nH]c(=O)[nH]c(=O)c32)ccc1O (stereo not given)	4.2	79.0*	3.1	6.8
O=C(COCc1ccncc1)N1CCN(c2ccc(F)cc2Cl)CC1	·	·	-1.6	-2.2
Cc1cccc(C(=O)Nc2ccc(C(=O)c3ccccc3)cc2)c1	9.2	-8.6	-3.6	0.1
CN(C)c1ccc(C2N(c3ccc(F)cc3)C(=O)C3CCCN32)cc1 (stereo not given)	-8.5	97.4*	-1.1	0.6
O=C(CCSc1ccccn1)c1ccccc1	6.5	12.0	51.6*	4.3
COc1ccc(S[C@]2(C(=O)N(C)C)CC(=O)N(C(=O)c3ccccc3)[C@@H]2c2ccc(OC)cc2)cc1	·	·	0.1	2.3
COc1ccc(/C=N/NC(=O)c2cccc(OC(F)(F)C(F)F)c2)cc1O	6.7	96.2*	4.2	-7.5
Cc1ccc(N2C(=O)CC(Sc3cccs3)C2=O)cc1 (stereo not given)	1.1	56.1	-4.4	-1.1
COc1ccc(-c2nc(CS(=O)(=O)CC(=O)NC3CCCCCC3)c(C)o2)cc1	-1.3	98.7*	-11.7	-1.3
CC1=C(C(=O)OC2CCCCCC2)C(c2ccc(C)o2)C2=C(CCCC2=O)N1 (stereo not given)	5.8	·	-22.9	-13.9
CCOC(=O)c1ccc(NC(=O)CSc2nc3c(c(=O)n2C)SC(C)C3)cc1 (stereo not given)	-2.0	99.6*	-2.4	8.7
